Source: PubChem BioAssay
A selection: hits, their analogues and other compounds. The true share with any hit is near 2.4%.
D2 PAM-1: positive allosteric modulators of human D2 dopamine receptor | P14416 | actives 0.23% (n = 360,000) | DiscoveRx D2 beta-arrestin cells, luminescence, 90 min; 100% = 57 uM dopamine signal | AID 624464 | potentiation, % (concentration not given with the values); in the data active = potentiation above about 50%; inconclusive = mostly about 30% to 49%
Target sequence (P14416 whole entry, looked up): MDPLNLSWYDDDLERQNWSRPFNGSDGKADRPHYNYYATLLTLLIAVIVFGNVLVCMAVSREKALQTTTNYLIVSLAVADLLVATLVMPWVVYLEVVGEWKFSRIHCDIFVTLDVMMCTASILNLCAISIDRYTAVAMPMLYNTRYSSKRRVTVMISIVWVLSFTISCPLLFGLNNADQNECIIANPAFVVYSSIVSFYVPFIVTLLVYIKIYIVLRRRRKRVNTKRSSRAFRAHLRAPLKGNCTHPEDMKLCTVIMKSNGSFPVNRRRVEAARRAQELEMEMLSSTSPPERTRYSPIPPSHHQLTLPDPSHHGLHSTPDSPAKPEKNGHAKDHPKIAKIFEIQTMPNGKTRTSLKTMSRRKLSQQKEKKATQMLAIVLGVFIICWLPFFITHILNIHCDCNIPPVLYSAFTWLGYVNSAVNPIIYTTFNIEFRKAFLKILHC
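D2 cells co-treated with compound plus 50 nM dopamine (EC20) for 90 min at 37 deg C to detect potentiation. Beta-arrestin recruitment was read as enzyme-fragment luminescence after 1 h at ambient temperature. Full response was set by 57 uM dopamine.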
D2 PAM-2: positively modulates the human D2 dopamine receptor allosterically; HEK293 T-REx D2, calcium flux, EC20 dopamine potentiation; AID 485347; P14416; potentiation, % at 10 µM; actives 0.34% (n = 340,000);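 active = potentiation over 3 SD above the plate norm, cut at about 30% in these data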
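Tetracycline-induced HEK293 T-REx cells force-coupled to calcium signalling expressed D2; compounds were pin-added after a 10 s baseline, read kinetically 180 s, then an EC20 dopamine challenge followed with a further 180 s calcium read.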
D2 antagonist: D2 dopamine receptor (human) antagonism. HEK293 TREx D2 cells, calcium flux, dopamine EC80. P14416. actives 2% (n = 340,000). inhibition, % at 10 µM; in the data active = inhibition above about 30%; inactive = below that, where a call was filed
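Antagonism is scored as inhibition of an EC80 dopamine-evoked calcium signal in a force-coupled, tetracycline-inducible HEK293 T-REx D2 line, with compound present 180 s before agonist.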
D2 ag-1: D2 dopamine receptor (human) agonism. P14416. HEK293 T-REx D2 cells, calcium flux agonist mode. activation, % at 2 µM. actives 0.53% (n = 340,000). AID 485358;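 active = activation over 3 SD above normal in the single-dose calcium agonist read, cut at about 30% in these data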
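Agonism scored from kinetic calcium signal (1 read/sec, 180 s) following compound pin transfer, after a 10 s baseline. Cells: HEK293 Trex line expressing inducible D2 receptor coupled to calcium, dye-loaded after overnight culture at 30 C.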
D2 ag-2: human D2 receptor agonism in beta-arrestin assay | P14416 | DiscoveRx PathHunter D2 beta-arrestin, luminescence, 90 min; 100% = 57 uM dopamine signal | activation, % (concentration not given with the values) | actives 0.084% (n = 360,000); in the data active = activation above about 40%; inconclusive = between about 15% and that limit
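Agonist mode: compounds alone added to overnight-plated D2 PathHunter cells for 90 min at 37 C, with 57 uM final dopamine (EC100) defining full response. Beta-arrestin recruitment detected by chemiluminescent reagent, read after 1 h at ambient temperature.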
D3 ag: D3 receptor agonism confirmed, beta-arrestin readout; DiscoveRx D3 beta-arrestin cells, luminescence, 90 min; actives 4% (n = 2,300); shares compounds with D2 ag-1; Potency, µM (titrated, usually from 76.9 µM), actives largely listed as activators; also: nearly all actives have a fitted effect of over 70% in size
D2 ag-3: D2 receptor agonism, beta-arrestin counterscreen; Potency, µM (top dose mostly 76.9 µM), actives largely listed as activators; actives 5.9% (n = 2,300); shares compounds with D2 ag-1; DiscoveRx PathHunter D2 beta-arrestin, luminescence, 90 min; response scale: percent relative to full dopamine signal; also: nearly all actives have a fitted effect of over 70% in size
Large screens that a line does not name were inactive (follow-up assays come after a bar, where shown). Unless noted, calls follow the shape of the dose curve; as a rule, active = well fitted activation curve with a large enough effect; inconclusive = small, poorly fitted or top-dose-only effect; inactive = flat fitted curve, though single readings scatter.

COc1cccc(N2CC(=O)N(NC(=O)CSc3nc(C)cc(C)c3C#N)CC2=O)c1	D2 ag-1 43.3 | D3 ag inactive | D2 ag-3 inactive
COc1cccc(C(=O)NCCN2CCN(c3ccccc3)CC2)c1	none (no result: D2 PAM-1, D2 PAM-2, D2 antagonist, D2 ag-1, D2 ag-2) | D3 ag inconclusive | D2 ag-3 inactive
Oc1ccc(Cl)cc1CNCc1ccc(Cl)cc1	none | D3 ag inactive | D2 ag-3 inactive
CCc1ccc(-n2nc(C)c3c(C)cc(=O)n(CC(=O)NCc4ccc(C)cc4)c32)cc1	none (no result: D2 PAM-1, D2 antagonist, D2 ag-2)
CN=c1scc(-c2cccs2)n1/N=C/c1ccc(O)c(O)c1O	D2 PAM-1 109, D2 antagonist 89, D2 ag-1 66, D2 ag-2 182 | D3 ag 25µM | D2 ag-3 14µM
Cc1ccc(CNC(=O)Cn2c3ncccc3c(=O)n2-c2ccccc2)cc1	none (no result: D2 PAM-1, D2 antagonist, D2 ag-2)
CCOc1ccc(Nc2nc(-c3cccc(Cl)c3)c3c(n2)-c2ccccc2OC3)cc1	none (no result: D2 PAM-1, D2 antagonist, D2 ag-2)
CSc1c(CC(=O)Nc2ccccc2C(F)(F)F)n(Cc2ccccc2)c2ccccc12	none | D3 ag inactive | D2 ag-3 inactive
NS(=O)(=O)c1ccc(-c2ccc(/C=N/Nc3ccc(C(=O)O)cc3)o2)cc1	D2 ag-2 inconclusive | D3 ag inactive | D2 ag-3 inactive
Cc1ccc(CN2CCN(c3ncccn3)CC2)o1	D2 PAM-1 inconclusive, D2 antagonist 85.7, D2 ag-1 85.3, D2 ag-2 inconclusive | D3 ag inactive | D2 ag-3 inconclusive
CC1CN(C(=O)c2cc3ccccc3cc2O)CC(C)O1 (stereo unspecified)	none (no result: D2 PAM-2, D2 antagonist, D2 ag-1)
Cc1cccc(OCC(O)CN2CCN(c3ccccn3)CC2)c1C (stereo unspecified)	D2 antagonist 78, D2 ag-1 72, D2 ag-2 inconclusive | D3 ag inactive | D2 ag-3 inconclusive
Cc1ccc(S(=O)(=O)N(CC(=O)N2CCc3ccccc3C2)c2ccc(C)c(C)c2)cc1	none (no result: D2 PAM-1, D2 antagonist, D2 ag-2)
Cc1nc(NCCc2ccccc2)c2nnn(Cc3ccccc3Cl)c2n1	none | D3 ag inactive | D2 ag-3 inactive
CCc1ccc(OCC(=O)N(Cc2ccc(C(C)C)cc2)C2CCS(=O)(=O)C2)cc1 (stereo unspecified)	none (no result: D2 PAM-1, D2 antagonist, D2 ag-2)
CN1C(=O)c2ccccc2Sc2ccc(NC(=O)NCc3cccc(Cl)c3)cc21	none (no result: D2 PAM-1, D2 antagonist, D2 ag-2)
CC(C)/C=C/CN1CCC(Oc2ccc(C(=O)N3CCCC3)cc2)CC1	none (no result: D2 PAM-1, D2 PAM-2, D2 antagonist, D2 ag-1, D2 ag-2) | D3 ag inactive | D2 ag-3 inactive
CC(C)(C)C(=O)NC(=S)NNC(=O)c1sc2ccccc2c1Cl	D2 antagonist 56.6, D2 ag-1 146.0 | D3 ag inactive | D2 ag-3 inactive
Cc1ccc(C)c(S(=O)(=O)n2nc(C)c(S(=O)(=O)N3CCCCCC3)c2C)c1	none (no result: D2 PAM-1, D2 antagonist, D2 ag-2)
CCCCC(=O)OCc1c(-c2cccc(OC)c2)ncc2ccccc12	none | D3 ag inactive | D2 ag-3 inactive
CC(=O)Nc1ccc(NC(=O)CSc2ccc3nnc(CCNC(=O)c4ccccc4)n3n2)cc1	none
CC(=O)c1cccc(OCC(O)CNCCOc2ccc(C)cc2)c1 (stereo unspecified)	D2 antagonist 42.5, D2 ag-1 52.8 | D3 ag inactive | D2 ag-3 inactive
O=C(NCCCN1CCN(c2cccc(Cl)c2)CC1)C1CCC(=O)N1Cc1ccccc1Cl (stereo unspecified)	D2 antagonist 40, D2 ag-1 50 | D3 ag inactive | D2 ag-3 inconclusive
Cc1cc(C(=O)NNC(=O)c2ccc(C(F)(F)F)cc2)no1	none | D3 ag inactive | D2 ag-3 inactive
Nc1ccc2[nH]ncc2c1	D2 antagonist 34 | D3 ag inconclusive | D2 ag-3 inactive
CCc1ccccc1NC(=O)C(=O)NCC(c1cccnc1)N1CCN(c2ccccc2F)CC1 (stereo unspecified)	none (no result: D2 PAM-1, D2 antagonist, D2 ag-2)
COc1cccc(-n2c(CN3CCN(c4ccccn4)CC3)nc3ccc([N+](=O)[O-])cc3c2=O)c1	none | D3 ag inactive | D2 ag-3 inactive
O=C(NNC(=S)NC1CCCCC1)c1sc2ccccc2c1Cl	none
Cc1c(NC2=C(Cl)C(=O)N(c3ccccc3Cl)C2=O)c(=O)n(-c2ccccc2)n1C	D2 ag-1 44.4 | D3 ag inactive | D2 ag-3 inactive
O=C(CNC(=O)c1ccccc1Cl)NC1CCN(Cc2ccccc2)CC1	none
COc1ccc(NC(=O)Cn2cc(S(=O)(=O)c3ccccc3)c(=O)c3cc(C)ccc32)cc1Cl	none (no result: D2 PAM-1, D2 antagonist, D2 ag-2)
COc1cc(/C=C(/C#N)c2nc(-c3cc4ccccc4oc3=O)cs2)ccc1O	none (no result: D2 PAM-1, D2 antagonist, D2 ag-2)
O=C(Nc1ccc(Cl)cc1)c1nc[nH]c1C(=O)N1CCc2ccccc2C1	D2 antagonist 50.9 | D3 ag inactive | D2 ag-3 inactive
CCC(C)NC(=O)C1CCN(CCCc2ccccc2)CC1 (stereo unspecified)	D2 ag-1 51 | D3 ag inactive | D2 ag-3 inactive
Cc1cccc(C)c1OCC(O)CN1CCN(c2ccccc2)CC1 (stereo unspecified)	D2 antagonist 87, D2 ag-1 80, D2 ag-2 inconclusive | D3 ag inactive | D2 ag-3 inconclusive
Cc1cccc(C2CN(C)CCc3c2cc(O)c(O)c3Cl)c1 (stereo unspecified)	D2 antagonist 79, D2 ag-1 52 | D3 ag inconclusive | D2 ag-3 inactive
COc1ccccc1N1CCN(Cc2cc3c(cc2O)OCO3)CC1	D2 antagonist 98.4, D2 ag-1 75.1 | D3 ag inactive | D2 ag-3 inactive
Cc1ccc(NC(=O)c2nc[nH]c2C(=O)N2CCN(C(=O)OC(C)(C)C)CC2)cc1	none | D3 ag inactive | D2 ag-3 inactive
CN(Cc1ccccc1)C(=O)c1ccc(NC(=O)Cc2cccc(NC(=O)C3CCCN(C(=O)C4CCC4)C3)c2)cc1 (stereo unspecified)	none | D3 ag inactive | D2 ag-3 inactive
